# Assay outcomes from PubChem.
# A selection: hits, their analogues and other compounds. The true share with any hit is near 6.1%.
# HepG2 viability – counter-screen for TGF-b inhibitors: cytotoxicity in HepG2 cells. AID 588856. Potency, µM (highest dose often 46.1 µM), inactives show at the top dose activity change, negative = cytotoxicity, usual class: cytotoxic. HepG2 CAGA-GFP viability, ATP luminescence, 18 h. 0.76% of 410,000 active
#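 CellTiter-Glo luminescence gave cytotoxicity after 18 hours at 37 degrees C. The cells were HepG2 CAGA-GFP in 1% FBS DMEM, stimulated with 500 pg/mL TGF-beta after compound addition. %Activity was normalised to no-cell wells (complete cell-killing) and DMSO (no toxicity), and curves were fitted and classified.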
# RORg inh – blocks mouse ROR gamma transcriptional activity. Drosophila S2 Gal4-RORgamma UAS-luciferase reporter, 20 h. AID 2551. Potency, µM (highest dose often 53.6 µM), without a hit: top-dose activity change, negative = inhibition, usual class: inhibitors. P51450. 5.4% of 310,000 active; also: % is scaled to controls: 0 for no effect and ±100 for the full control effect; nearly all actives have a fitted effect of over 60% in size
# Target sequence (P51450 whole entry, looked up, the tested form may be a part): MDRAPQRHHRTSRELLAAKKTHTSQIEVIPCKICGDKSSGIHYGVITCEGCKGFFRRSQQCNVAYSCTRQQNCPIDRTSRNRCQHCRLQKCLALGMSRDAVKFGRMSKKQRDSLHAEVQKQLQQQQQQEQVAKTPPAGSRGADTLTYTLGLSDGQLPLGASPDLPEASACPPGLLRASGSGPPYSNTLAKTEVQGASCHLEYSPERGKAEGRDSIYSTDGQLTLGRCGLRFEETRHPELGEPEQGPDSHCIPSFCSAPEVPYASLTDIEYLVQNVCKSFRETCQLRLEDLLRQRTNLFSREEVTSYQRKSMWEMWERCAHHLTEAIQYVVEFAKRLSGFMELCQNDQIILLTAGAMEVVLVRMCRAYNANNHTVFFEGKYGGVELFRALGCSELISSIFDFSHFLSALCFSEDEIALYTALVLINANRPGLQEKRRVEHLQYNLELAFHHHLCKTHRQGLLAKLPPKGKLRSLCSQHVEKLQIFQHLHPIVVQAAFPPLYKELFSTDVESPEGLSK
#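 Schneider cells (Drosophila), stable Gal4 DBD–ROR gamma + UAS-luc; 1 hr cmpd preincubation; Cu2+ induction 700 uM final; 20 hr ambient; luminescence.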
# TGFb inhibitor – blocks TGF-b signaling; HepG2 CAGA-GFP TGF-b/SMAD3 reporter, GFP fluorescence, 18 h; TGF-beta stimulated, 500 pg/mL final; Potency, µM (series often up to 46.1 µM), for the others: at the highest dose activity, negative = inhibition, hits mostly inhibitors; 1.2% of 410,000 active; AID 588855; also: % is scaled to controls: 0 for no effect and ±100 for the full control effect; nearly all actives have a fitted effect of over 65% in size
#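 Read-out: total well GFP (ex488/em500-530) summed from mean per-cell fluorescence. Cells: HEPG2 CAGA-GFP, 1% FBS DMEM, 18 h at 37 degrees C with 500 pg/mL final TGF-beta. Unstimulated wells served as the full-inhibition control; stimulated DMSO wells = 0%.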
# ATXN viability – reduces viability in counter-screen for ATXN expression inhibitors; S2 cells (HEK-293 line with an ATXN2-luciferase reporter) viability, CellTiter-Fluor protease fluorescence, 24 h; Potency, µM (highest dose often 56.7 µM), actives largely listed as cytotoxic; 0.49% of 400,000 active; AID 651635; also: nearly all actives have a fitted effect of over 40% in size
# ATXN2 expr inh – ATXN2 expression inhibition; HEK-293 ATXN2-luciferase reporter, luminescence, 24 h; Potency, µM (highest dose often 57 µM), for inactives: top-dose activity change, negative = inhibition, hits mostly inhibitors; 0.72% of 360,000 active; also: % is scaled to controls: 0 for no effect and ±100 for the full control effect; nearly all actives have a fitted effect of over 55% in size
#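 qHTS (up to 57 uM final) was run with 24 h compound exposure of reporter cells at 37 °C. Each well was multiplexed: SteadyGlo luminescence measured ATXN2-luciferase expression after a fluorogenic Gly-Phe-AFC viability readout (25 uM final).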
# VP16 counter – Gal4-VP16 reporter inhibition counter-screen; Drosophila S2 Gal4-VP16 UAS-luciferase, luminescence, 20 h; Potency, µM (top dose mostly 53.6 µM), for inactives: at the highest dose activity, negative = inhibition, usual class: inhibitors; 3.5% of 310,000 active;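 also: Gal4-VP16 expression switched on by copper sulfate through the metallothionein promoter; % is scaled to controls: 0 for no effect and ±100 for the full control effect; nearly all actives have a fitted effect of over 50% in size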
# Active calls of the source: *; i = inactive; ? = inconclusive; nt = no result shown; [ ] = remark or other dose. Calls follow the shape of the dose curve; as a rule, active = well fitted curve in the direction sought with a large enough effect; inconclusive = small, poorly fitted or top-dose-only effect, or another doubt; inactive = no such curve, though single readings can be large; an effect the other way counts as inactive or inconclusive. Potency is read from the fitted curve at half-maximal effect.
SMILES,HepG2 viability,RORg inh,TGFb inhibitor,ATXN viability,ATXN2 expr inh,VP16 counter
Cc1ccc2[nH]cc(C(=O)CCl)c2c1,-105%,-14%,?,?,?,-11%
COCCNC(=O)c1ccc(Cn2c(SCC(=O)NC(C)C)nc3ccccc3c2=O)cc1,-19%,nt,4%,i,16%,nt
CCOC(=O)N/N=C1\CC(C)CC(C)(C)C1 (stereo not given),37%,15%,35%,i,-15%,-4%
CCc1ccc2oc(C(=O)Nc3cccc(Cl)c3C)cc(=O)c2c1,1%,nt,-13%,i,0%,nt
CCOc1cccc(C(=O)Nc2c(C(=O)c3ccc(OC)cc3)oc3ccccc23)c1,0%,nt,-5%,nt,nt,nt
Cc1ccccc1Cn1c(=N)n(CC(=O)c2ccco2)c2ccccc21,-24%,-3%[10 µM],10µM*,i,-23%,-3%
COc1ccccc1NC(=O)C1=C(C)Nc2nc(-c3ccco3)nn2C1c1ccccc1F (stereo not given),2%,nt,30%,?,-2%,nt
Fc1ccccc1-c1n[nH]c(=S)n1/N=C/c1c[nH]c2ccccc12,5%,?,10%,i,-14%,-2%
Cn1cc(CN2CCCC(C(=O)Nc3cccc(-c4cc5ccccc5[nH]4)c3)C2)cn1 (stereo not given),-34%,-19%,?,i,-38%,-16%
O=[N+]([O-])c1cc(/C=N/NC(=S)Nc2ccccc2Cl)ccc1Cl,-59%,3.2µM*,-28%,i,-12%,3.5µM*
COCCn1c(C)cc(C(=O)CSc2nc3ccccc3o2)c1C,-15%,-7%,0%,i,16%,?
CCn1c(-c2cc(-c3ccccc3OC)nc3ccccc23)n[nH]c1=S,1%,7.9µM*,-6%,i,5%,-3%
N#CCCN(C(=O)Nc1ccccc1)c1ccccc1,4%,-1%,21%,i,4%,-2%
COc1cccc2c1C(=O)c1c(O)c3c(c(O)c1C2=O)C[C@@](O)(C(=O)CO)C[C@@H]3OC1C[C@@H](N)[C@H](O)[C@H](C)O1 (stereo not given in full),nt,2.5µM*,nt,nt,nt,?
O=C(COc1ccccc1)OCC(=O)c1ccc(O)cc1O,0%,nt,-9%,i,-1%,nt
S=C(NCCc1ccccc1)Nc1cccc2cnccc12,-14%,5µM*,?,i,?,4.5µM*
CC(C)(C)c1cc(C(C)(C)C)c2oc(=O)c(-c3nc4ccc(C(=O)O)cc4[nH]3)cc2c1,14%,nt,2%,nt,nt,nt
CC(C)(C)CC(=O)NC(=S)NCCc1ccccc1,-19%,7.1µM*,-20%,i,36%,10µM*
COc1cc(/C=N/N=C2/NC(=O)C(Cc3ccccc3)S2)ccc1O (stereo not given),-22%,14µM*,2%,?,31%,?
CC(=O)c1c(C)[nH]c(C(=O)Nc2ccc(C)cn2)c1C,9%,2µM*,7%,i,?,?
CCC(C)NC(=O)CSc1n[nH]c(=O)n1CCc1ccccc1 (stereo not given),-4%,-23%,1%,i,4%,1%
O=C(N/N=C/C=C/c1ccccc1)c1cc2c(ccc3ccccc32)o1,-6%,7.1µM*,0%,i,?,?
CC(C)(C)Cc1nc2ccccc2n1CCc1ccccc1,-39%,7.9µM*,1%,i,-18%,16µM*
CCN(Cc1ccccc1)c1ccc(/C=N/NC(=S)NC(C)C)cc1,7%,1.3µM*,-45%,i,3%,1.3µM*
Cc1noc(C)c1-c1cc(N(C)Cc2ccco2)ncn1,nt,-17%,nt,nt,nt,22%
SMILES,HepG2 viability,RORg inh,TGFb inhibitor,ATXN viability,ATXN2 expr inh,VP16 counter
Cc1nc2sc(C(N)=O)c(N)c2c(-c2ccc(Br)cc2)c1C(=O)Nc1ccc(Cl)cc1,-95%,nt,?,?,32µM*,nt
O=C(C[N+]1(CCc2ccccc2)CCOCC1)c1cccc([N+](=O)[O-])c1,-1%,nt,-9%,nt,nt,nt
COC(=O)[C@@H]1C[C@@H](NC(=O)c2ccc(C(F)(F)F)cc2)CN1Cc1cccc(O)c1,nt,nt,nt,i,nt,nt
CCOC(=O)c1sc(NC(=S)NC(=O)C2CCCC2)cc1C,-3%,4.5µM*,14%,i,-3%,3.2µM*
O=C(COC(=O)/C=C/c1ccc(C(F)(F)F)cc1)Nc1ccc2[nH]c(=O)[nH]c2c1,3.5µM*,nt,-4%,i,3%,nt
O=C1OC(c2ccc(O)cc2)(c2ccccc2O)c2ccccc21 (stereo not given),-7%,nt,-27%,i,-9%,nt
NC(=O)c1ccc(-c2ncc(-c3ccccc3)o2)cc1,-21%,1.8µM*,21%,i,?,11µM*
CC1CN(CCC(=O)N2CCCC(C(=O)c3nccn3C)C2)Cc2cc(Cl)ccc2O1 (stereo not given),nt,nt,nt,i,nt,nt
CCN(CC)S(=O)(=O)c1ccc(N2CCN(c3ccccc3OC)CC2)c(N)c1,-6%,?,-4%,i,?,22µM*
Cc1ccc(NC(=S)Nc2cccc3cnccc23)cc1C,-16%,?,?,i,-23%,3.2µM*
CCOC(=O)c1nnn(C(CC)C(=O)Nc2c(C)cccc2C)c1C(=O)OCC (stereo not given),0%,nt,?,i,0%,nt
O=C(Nc1nnc(-c2ccc(Br)cc2)o1)C1=COCCO1,-23%,nt,?,i,11%,nt
N/C(=N/O)c1nc(N2CCCC2)nc(N(c2ccccc2)c2ccccc2)n1,-13%,8.9µM*,0%,i,-2%,15%[0.365 µM]
Cc1cc(C(=O)NOCCO)c(Nc2ccc(I)cc2F)n(C)c1=O,nt,nt,nt,nt,-5%,nt
CC(=O)c1cccc(NC(=S)NC2CCCCCCC2)c1,-1%,3.2µM*,0%,i,-9%,13µM*
COC(=O)c1ccc(-c2nc(O)c(C)s2)cc1,-17%,-1%,-4%,i,5%,-3%[10 µM]
O=C(CCCN1C(=O)/C(=C/c2ccccc2)SC1=S)Nc1cccc(O)c1,-67%,?,14µM*,?,nt,7.1µM*
Cc1c(C)n(Cc2ccccc2)c2ncnc(NN)c12,-39%,?,?,i,-6%,16µM*
CCCOC(=O)c1ccc(Nc2nc3ccccc3nc2-n2nc(C)cc2C)cc1,7%,nt,5%,i,8%,nt
Nc1nc2n(n1)C(c1cccs1)CC(c1ccccc1)N2 (stereo not given),-25%,13µM*,1%,i,-3%,-18%
N#CC1=C(N)Oc2n[nH]c(-c3cccnc3)c2C1c1ccc([N+](=O)[O-])o1 (stereo not given),-65%,6.3µM*,?,?,-23%,?
CC(=O)NCCNc1nc(NCc2cccs2)nc2ccsc12,-1%,nt,-1%,i,14%,nt
